Data from PubChem BioAssay AID1159580 (chemical genetic matrix, 2015).
Several values for one entry are separate records, joined by “and”; a condition that tells them apart may be missing. Identical values can stand only once. About 2,000 (36%) of roughly 5,500 compounds were called active. About 18% were inconclusive and are not listed. No stated cut-off is given here; in the data, active means normalized growth mostly below about 0.91 (no sharp cut-off); inconclusive means no clear call, values can overlap the other calls; inactive means mostly above about 0.92. This is one part of the list.

Experiment: chemical genetic growth profiling, strain panel (AID 1159580);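 further: tested at 20 µM; growth read once vehicle control cultures reached saturation at 30 °C; 1 = growth at the plate median or of vehicle wells; lower values mean less growth of the strain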
Conditions: S. cerevisiae deletion strains, growth OD

Measured: normalized growth

CCOC(=O)c1c(C)cc(O)c(C=O)c1O
inactive: locus YBR021W, strain FUR4, active compounds read low 0.851 | locus YDR195W, strain ref2 0.908
active: locus YAL013W, strain DEP1, active compounds read low 0.271 | locus YAL021C, strain ccr4, active compounds read low 0.615 | locus YAL026C, strain drs2, active compounds read low 0.212 | locus YAL030W, strain snc1, active compounds read low 0.725 | locus YBL061C, strain skt5, active compounds read low 0.642 | locus YBR009C, strain hhf1, active compounds read low 0.592 | locus YBR023C, strain chs3, active compounds read low 0.619 | locus YBR171W, strain sec66, active compounds read low 0.776 | locus YBR229C, strain ROT2, active compounds read low 0.541 | locus YBR231C, strain swc5, active compounds read low 0.548 | locus YBR279W, strain paf1, active compounds read low 0.66 | locus YCL011C, strain gbp2, active compounds read low 0.616 | locus YCL016C, strain dcc1, active compounds read low 0.714 | locus YCL029C, strain bik1, active compounds read low 0.144 | locus YCL061C, strain MRC1, active compounds read low 0.624 | locus YCL069W, strain vba3, active compounds read low 0.531 | locus YCR088W, strain abp1, active compounds read low 0.832 | locus YDL005C, strain med2, active compounds read low 0.903 | locus YDL035C, strain GPR1, active compounds read low 0.21 | locus YDL040C, strain nat1, active compounds read low 0.86 | locus YDL074C, strain BRE1, active compounds read low 0.156 | locus YDL101C, strain DUN1, active compounds read low 0.16 | locus YDL134C, strain PPH21, active compounds read low 0.249 | locus YDL185W, strain tfp1, active compounds read low 0.0651 | locus YDL192W, strain arf1, active compounds read low 0.202 | locus YDR001C, strain nth1, active compounds read low 0.841 | locus YDR069C, strain doa4, active compounds read low 0.516 | locus YDR101C, strain arx1, active compounds read low 0.181 | locus YDR137W, strain rgp1, active compounds read low 0.202 | locus YDR150W, strain NUM1, active compounds read low 0.436 | locus YDR159W, strain sac3, active compounds read low 0.413 | locus YDR162C, strain NBP2, active compounds read low 0.0543 | locus YDR297W, strain sur2, active compounds read low 0.609 | locus YDR318W, strain mcm21, active compounds read low 0.142 | locus YDR334W, strain swr1, active compounds read low 0.619 | locus YDR335W, strain msn5, active compounds read low 0.623 | locus YDR388W, active compounds read low 0.213 | locus YDR392W, strain spt3, active compounds read low 0.135 | locus YDR502C, strain sam2, active compounds read low 0.185 | locus YEL003W, strain gim4, active compounds read low 0.582 | locus YEL037C, strain rad23, active compounds read low 0.71 | locus YEL061C, strain CIN8 (second series), active compounds read low 0.643 | locus YEL061C, strain CIN8, active compounds read low 0.153 | locus YER015W, strain faa2, active compounds read low 0.516 | locus YER016W, strain bim1, active compounds read low 0.768 | locus YER110C, active compounds read low 0.295 | locus YER111C, strain swi4, active compounds read low 0.278 | locus YER155C, strain BEM2 (second series), active compounds read low 0.409 | locus YER155C, strain BEM2, active compounds read low 0.178 | locus YER167W, strain BCK2, active compounds read low 0.105 | locus YFR010W, strain ubp6, active compounds read low 0.681 | locus YGL078C, strain dbp3, active compounds read low 0.57 | locus YGL086W, strain mad1, active compounds read low 0.186 | locus YGL167C, strain pmr1, active compounds read low 0.842 | locus YGL173C, strain kem1, active compounds read low 0.27 | locus YGL227W, strain vid30, active compounds read low 0.821 | locus YGL240W, strain doc1, active compounds read low 0.503 | locus YGL248W, strain PDE1, active compounds read low 0.236 | locus YGL253W, strain hxk2, active compounds read low 0.283 | locus YGR078C, strain PAC10, active compounds read low 0.103 | locus YGR135W, strain pre9, active compounds read low 0.119 | locus YGR229C, strain SMI1, active compounds read low 0.0734 | locus YGR252W, strain gcn5, active compounds read low 0.303 | locus YHR013C, strain ard1, active compounds read low 0.506 | locus YHR027C, strain rpn1, active compounds read low 0.405 | locus YHR030C, strain SLT2, active compounds read low 0.064 and 0.117 | locus YHR079C, strain IRE1 (second series), active compounds read low 0.16 | locus YHR079C, strain IRE1, active compounds read low 0.138 | locus YHR094C, strain hxt1, active compounds read low 0.231 | locus YHR129C, strain ARP1, active compounds read low 0.187 | locus YHR142W, strain chs7, active compounds read low 0.345 | locus YHR200W, strain rpn10, active compounds read low 0.484 | locus YIL066C, strain RNR3, active compounds read low 0.167 | locus YIL073C, strain SPO22, active compounds read low 0.211 | locus YIL125W, strain kgd1, active compounds read low 0.471 | locus YIR030C, strain dcg1, active compounds read low 0.196 | locus YJL092W, strain hpr5, active compounds read low 0.756 | locus YJL095W, strain BCK1 (second series), active compounds read low 0.381 | locus YJL095W, strain BCK1, active compounds read low 0.0697 and 0.127 | locus YJL115W, strain asf1, active compounds read low 0.784 | locus YJL129C, strain trk1, active compounds read low 0.613 | locus YJL134W, strain LCB3, active compounds read low 0.535 | locus YJL154C, strain vps35, active compounds read low 0.774 | locus YJL164C, strain tpk1, active compounds read low 0.587 | locus YJL166W, strain qcr8, active compounds read low 0.449 | locus YJL168C, strain set2, active compounds read low 0.534 | locus YJL187C, strain SWE1 (second series), active compounds read low 0.15 | locus YJL187C, strain SWE1, active compounds read low 0.625 | locus YJR043C, strain POL32, active compounds read low 0.209 | locus YJR066W, strain TOR1, active compounds read low 0.091
